From PubChem BioAssay
HT1080-NT tox = kills 2HG-producing HT-1080-NT fibrosarcoma cells; HT-1080-NT fibrosarcoma viability, CellTiter-Glo ATP luminescence, 48 h; Potency, µM (titrated, usually from 46.1 µM), hits mostly cytotoxic; hit rate 1.6% among 360,000; AID 686970;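 also: NT is the 2HG producing partner of a matched IDH1 knockdown line; nearly all actives have a fitted effect of over 55% in size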
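Luminescent CellTiter-Glo readout after 48 hours of compound exposure at 37 degrees C defined viability of HT-1080-NT cells. Activity was normalized to DMSO wells and cell-free media wells; concentration-response curves were fitted and assigned curve classes.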
DT40 TDP1 CPT = growth inhibition of DT40 Tdp1-/-;hTDP1 cells with camptothecin (screen for TDP1 inhibitors); hit rate 12% among 420,000; Potency, µM (doses to about 46.2 µM), most hits filed as inhibitors; AID 686979; chicken DT40 Tdp1-/-;hTDP1 cells + 20 nM CPT, ATP luminescence, 48 h; also: nearly all actives have a fitted effect of over 55% in size
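Chicken DT40 Tdp1-/- cells complemented with human TDP1, 400 cells/well, exposed to compounds plus 20 nM camptothecin for at least 48 h at 37 C; viability read as ATP content by CellTiter-Glo luminescence.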
HT1080 IDH1KD tx = kills HT-1080 cells with IDH1 knockdown. HT-1080 IDH1 knockdown viability, ATP luminescence, 48 h. Potency, µM (titrated, usually from 46.1 µM), hits mostly cytotoxic. hit rate 2% among 360,000. AID 686971
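Using the IDH1-knockdown HT-1080 line run in the same batch and compound series as the NT line, viability after 48 h at 37 °C was determined by CellTiter-Glo luminescence and expressed as % activity.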
IL-1B inflam inh = inflammasome signaling inhibition, IL-1 beta readout; activity change, % at 57.5 µM; AID 743279; hit rate 4.7% among 360,000; THP-1 LPS/ATP IL-1B secretion, AlphaLISA, 16 h; hits give low values; in the data active = activity change below about -50%; inconclusive = mostly about -30% to -49%
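Secreted IL-1B measured by AlphaLISA bead assay after 16 h compound exposure of THP-1 cells; compounds (final up to 57.5 uM) added 1 h before LPS (250 ng/mL) and ATP (1.25 mM) stimulation; lower signal means less secretion.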
DT40 TDP1 no CPT = qHTS for Inhibitors of human tyrosyl-DNA phosphodiesterase 1 (TDP1): qHTS in cells in absence of CPT. DT40 Tdp1-/- hTDP1 cells, no CPT, ATP luminescence, 48 h. Potency, µM (doses to about 46.2 µM), most hits filed as inhibitors. hit rate 15% among 420,000. AID 686978, 2013; also: nearly all actives have a fitted effect of over 55% in size
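Compound effects on proliferation are scored in DT40 Tdp1-/-;hTDP1 cells in the absence of CPT. ATP levels (CellTiter-Glo luminescence) are recorded after a ≥48 hr, 37 °C incubation.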
Large screens that a line does not name were inactive. Most compounds without a hit are left out; they make up all but 19% or so of the library. Unless noted, calls follow the shape of the dose curve; as a rule, active = well fitted curve in the direction sought with a large enough effect; inconclusive = small, poorly fitted or top-dose-only effect, or another doubt; inactive = no such curve, though single readings can be large; an effect the other way counts as inactive or inconclusive.

COc1ccc(NC(=O)CSc2nnc(C3CCCCC3)n2N)cc1OC	HT1080-NT tox inconclusive
O=c1cc(-c2ccccc2)c2ccc(O)cc2o1	IL-1B inflam inh -59.6, DT40 TDP1 no CPT inconclusive
Cc1cccc(CC2C(=O)Nc3ccccc32)c1 (configuration not stated)	DT40 TDP1 CPT inconclusive, DT40 TDP1 no CPT 21µM (no result: HT1080-NT tox, HT1080 IDH1KD tx, IL-1B inflam inh)
O=c1[nH]c2ccccc2nc1/C=C/c1ccccc1	DT40 TDP1 CPT inconclusive
O=C(O)c1ccc(N/N=C2/CCCc3ccccc32)cc1	none
Cc1nn(-c2ccccc2)c2sc(C(=O)N(CC(=O)NC3CCCC3)Cc3ccco3)cc12	HT1080-NT tox inconclusive, DT40 TDP1 CPT inconclusive, HT1080 IDH1KD tx inconclusive, IL-1B inflam inh inconclusive, DT40 TDP1 no CPT 16µM
CC(C)c1ccc(CC(=O)N2CCC2(C)C(=O)Nc2ccc3c(c2)OCO3)cc1 (configuration not stated)	DT40 TDP1 CPT inconclusive, HT1080 IDH1KD tx inconclusive, DT40 TDP1 no CPT 18µM
C/C(Cn1cnc([N+](=O)[O-])n1)=N\NC(=O)c1ccncc1	none
O=C(c1ccc(N2CCC(NCCCn3ncc4ccccc43)CC2)cc1)N1CCc2ccccc2C1	DT40 TDP1 no CPT inconclusive (no result: HT1080-NT tox, HT1080 IDH1KD tx, IL-1B inflam inh)
COc1ccccc1OCC(=O)c1[nH]c(C)c(C(C)=O)c1C	DT40 TDP1 CPT 15µM, HT1080 IDH1KD tx inconclusive, DT40 TDP1 no CPT 12µM
O=C1NC(=Nc2ccc(O)cc2)S/C1=C/c1ccco1	HT1080-NT tox inconclusive, DT40 TDP1 CPT inconclusive, HT1080 IDH1KD tx inconclusive, DT40 TDP1 no CPT 18µM
Cc1[nH]c(C(=O)N/N=C/c2ccc(C(=O)O)cc2)c(C)c1C(=O)N/N=C/c1ccc(C(=O)O)cc1	none
CCO[C@@H]1OC(C(=O)NCc2ccccc2)=C[C@H](c2coc3ccccc3c2=O)[C@H]1CCCO	none
COc1cccc(CNc2nc3ccc(NC(C)=O)cc3s2)c1	none
O=C(C1CCCN(c2ncnc3c2nc2n3CCCCC2)C1)N1CCN(c2ccc(Cl)cc2)CC1 (configuration not stated)	HT1080-NT tox inconclusive, DT40 TDP1 CPT inconclusive, HT1080 IDH1KD tx inconclusive, DT40 TDP1 no CPT inconclusive
O=C(N/N=C/c1ccc(O)cc1)c1csc2ccccc12	DT40 TDP1 CPT inconclusive, DT40 TDP1 no CPT 0.26µM
COc1cccc(CN2CCOc3ccc(C(O)c4cccnc4)cc3C2)c1 (configuration not stated)	none (no result: HT1080-NT tox, HT1080 IDH1KD tx, IL-1B inflam inh)
Cc1cc(NC(=O)c2cc([N+](=O)[O-])ccc2Cl)no1	HT1080-NT tox inconclusive, DT40 TDP1 CPT inconclusive, HT1080 IDH1KD tx inconclusive, IL-1B inflam inh inconclusive, DT40 TDP1 no CPT 16.4µM
O=C(CSCc1ccccc1)N1CCN(c2ccc(F)cc2)CC1	DT40 TDP1 CPT 13µM, IL-1B inflam inh inconclusive, DT40 TDP1 no CPT inconclusive
Cc1ccc(N2CC(C(=O)OCC(=O)c3ccc([N+](=O)[O-])cc3)CC2=O)cc1 (configuration not stated)	IL-1B inflam inh -74
CCN(CC(=O)NCc1ccc(F)cc1)C(=O)/C=C/c1ccco1	DT40 TDP1 no CPT inconclusive
CC(C)/C(=N\NC(=O)Nc1ccccc1)c1ccccc1	none
CCN1C(=O)[C@H]2[C@@H](c3ccc(OC)cc3)N[C@]3(CCCN(Cc4ccc(Cl)cc4)C3=O)[C@H]2C1=O	DT40 TDP1 CPT inconclusive, DT40 TDP1 no CPT inconclusive
CC(Nc1cccc(C(=O)NC2CC2)c1)c1nnc(-c2ccccc2)o1 (configuration not stated)	none
Cc1nnc2sc(-c3csc4c3CCCC4)nn12	none
NC(=O)c1ccccc1OCC(=O)N1CCC(Cc2ccccc2)CC1	DT40 TDP1 CPT 7.31µM, DT40 TDP1 no CPT 9.2µM
CCCc1oc2ccc(NS(=O)(=O)c3ccc(OCC)cc3)cc2c1C(=O)OCC	DT40 TDP1 CPT 6.5µM, DT40 TDP1 no CPT 5.8µM (no result: HT1080-NT tox, HT1080 IDH1KD tx, IL-1B inflam inh)
CN(Cc1ccco1)c1ncncc1-c1cccc(NS(C)(=O)=O)c1	none (no result: HT1080-NT tox, HT1080 IDH1KD tx, IL-1B inflam inh)
CC(C)C[C@H]1CN([C@@H](CC(C)C)CN2CCC[C@H]2CN2C(=O)C(=O)NC[C@@H]2Cc2ccccc2)C(=O)C(=O)N1CCc1ccccc1	none
COc1ccc2[nH]c(C(=O)N/N=C/c3ccc(OC)c(O)c3)cc2c1	HT1080-NT tox 0.58µM, DT40 TDP1 CPT 1.2µM, HT1080 IDH1KD tx 1.2µM, DT40 TDP1 no CPT 1.3µM
C=CCn1c(SCC(=O)Nc2sccc2C(N)=O)nc2sc(CC)cc2c1=O	HT1080-NT tox inconclusive, DT40 TDP1 CPT inconclusive, HT1080 IDH1KD tx inconclusive, DT40 TDP1 no CPT 26µM
O=C(O)CCN1C(=O)c2ccc(NC(=O)Cc3ccc(Cl)cc3)cc2C1=O	none
Cc1ccc(-c2noc(CN(C(=O)Cc3ccccc3)C(C)C)n2)cc1	DT40 TDP1 CPT inconclusive, DT40 TDP1 no CPT inconclusive
CN(N)c1nc(C(F)(F)F)nc2ccccc12	none
C#Cc1ccc([C@H]2C=C(C(=O)NC3CC3)O[C@@H](OCC)[C@@H]2CCCO)cc1	DT40 TDP1 CPT inconclusive, DT40 TDP1 no CPT 23.1µM
COc1cc(CNC(=O)OC2CC3CC2[C@H]2CCCCN2C3=O)cc(OC)c1 (some centres not stated)	none
CC1=NCCN1S(=O)(=O)c1cc([N+](=O)[O-])ccc1Cl	none
CCOCCn1ccc2c(OCC(=O)Nc3ccccc3F)cccc2c1=O	DT40 TDP1 CPT inconclusive, DT40 TDP1 no CPT inconclusive
CCCCCCCCCCCCCCCC[n+]1cccc2ccccc21	HT1080-NT tox 6.5µM, DT40 TDP1 CPT 0.41µM, HT1080 IDH1KD tx 8.2µM, IL-1B inflam inh -102, DT40 TDP1 no CPT 0.23µM
CCOC(=O)c1sc2nc(OCc3cccnc3)cc(C)c2c1N	DT40 TDP1 CPT inconclusive, IL-1B inflam inh -50.5, DT40 TDP1 no CPT inconclusive
N=C1CCCN1CC(=O)c1ccc(Br)cc1	none
N#CC1=C(SCC(=O)NCc2ccccc2)NC(=O)CC1c1ccco1 (configuration not stated)	DT40 TDP1 CPT inconclusive, DT40 TDP1 no CPT 23.1µM
Cc1ccc(-c2csc(Cc3nc(-c4cc5ccccc5oc4=O)cs3)n2)cc1	DT40 TDP1 CPT 18µM, DT40 TDP1 no CPT 23µM
CCC(C)c1ccc(-c2cc(C(=O)OCC(=O)Nc3cc(C)on3)c3ccccc3n2)cc1 (configuration not stated)	DT40 TDP1 CPT inconclusive, DT40 TDP1 no CPT 16.4µM
C/C(=N\NC(=O)c1ccc(Cl)cc1)c1ccc(Br)s1	DT40 TDP1 CPT 12µM, DT40 TDP1 no CPT 10µM
